In all, about 410,000 compounds went through this assay and about 5,100 (1.2%) were called active. Another 8% or so got no clear call; they are omitted. The full list was thinned out, with actives kept by preference. Values without a mark were called inactive. Calls come from the whole dose curve; tested in HEK293T cells.
assay: High Throughput Screening for Foot and Mouth Disease Virus Antivirals; settings: FMDV antiviral cell-based qHTS; series mostly up to 57.9 µM; activity change, negative = inhibition: at the top concentration; note: read-out not given here; nearly all actives have a fitted effect of over 45% in size
% is set by controls: 0 for no effect and ±100 for the full control effect; potency is the fitted concentration of half-maximal effect.

Structure (SMILES) | activity change, negative = inhibition [%] | Potency
COCC(=O)Nc1cc(C(=O)N2CCCC(c3ccccc3)CC2)c2c(c1)nc(-c1ccncc1)n2C (stereo not drawn) | -6.81 | 
Cc1cccc(OCCSc2nc3ccc(NC(=O)COc4ccccc4C)cc3s2)c1 | 0 | 
CN1/C(=C\C=C2\N=C(c3ccc(F)cc3)OC2=O)C(C)(C)c2ccccc21 | -28.5 | 
CCc1ccc(-c2nn(-c3ccccc3)cc2CSC(=N)N)cc1 |  | 39.8 µM (active)
CCOc1ccccc1NC(=O)CSc1ncc(S(=O)(=O)c2ccc(C(C)(C)C)cc2)c(=O)[nH]1 | -2.88 | 
CNc1ncnc2ccc(-c3cccc(NS(C)(=O)=O)c3)cc12 | -18.8 | 
CCCCC(=O)N(C)c1c(CC)nc2c(OCc3ccc(Cl)cc3Cl)cccn12 | -24.1 | 
COc1cccc2oc(CCc3ccccc3)cc(=O)c12 | 44.4 | 
Cc1cccc2c3c(ccc12)C1=C(C(=O)C3=O)C(C)CO1 (stereo not drawn) | -20.6 | 
COc1ccccc1CNc1ncncc1-c1cccc(NS(C)(=O)=O)c1 | -15.9 | 
COc1ccc(C(=O)Nc2ccccc2C(=O)N/N=C/c2ccc(O)c(OC)c2)cc1 |  | 3.98 µM (active)
Cc1cc(NC(=O)CSc2ncc(C(=O)Nc3ccc(Cl)cc3)c(=O)n2C)no1 | 5.26 | 
Cn1c(=O)c2c(nc(NCCc3ccccc3)n2Cc2ccccc2)n(C)c1=O |  | 14.1 µM (active)
CCCNS(=O)(=O)c1ccc(CCC(=O)N2CCCC2)cc1 | 11.1 | 
Cc1ccc2nc(COc3ccc(NC(=O)COc4ccccc4F)cc3)cc(=O)n2c1 | -8.25 | 
COc1ccccc1CCn1c(=O)c(-c2cn(C)c3ccccc23)nc2cncnc21 | 5.03 | 
CCC(=O)Nc1ccccc1-c1nc2ccccc2n(CC(=O)Nc2ccc(C)c(C)c2)c1=O | -7.03 | 
COc1cc(=O)n2c(c1C(=O)NC(C)c1ccco1)CCN(C(=O)c1cn3ccc(C)cc3n1)CC2 (stereo not drawn) | 12.5 | 
C[C@@H]1C[C@@H]2O[C@H]2/C=C\C=C\C(=O)Cc2c(Cl)c(O)cc(O)c2C(=O)O1 |  | 0.1 µM (active)
O=C(Nc1nc2ccc(F)cc2s1)c1nc(SCc2ccccc2F)ncc1Cl |  | inactive
CC(C)OC(=O)c1ccc(COc2ccc3ccc(=O)oc3c2)o1 | 40.6 | 

Structure (SMILES) | activity change, negative = inhibition [%] | Potency
Cn1c(=O)c2c(nc(OCc3cccnc3)n2Cc2ccccc2)n(C)c1=O | -27 | 
CCS(=O)(=O)c1ncc(N(Cc2ccc(F)cc2)Cc2ccco2)c(C(=O)Nc2cc(C)ccc2C)n1 |  | inactive
Cc1ccc(C)c(N2CCN(C(=O)CCCCCn3c(=S)[nH]c4ccc(N5CCOCC5)cc4c3=O)CC2)c1 |  | 3.16 µM (active)
CCc1ccccc1N1CC(c2nc3ccccc3n2CCCCOc2ccccc2)CC1=O (stereo not drawn) | 0 | 
CCN(CCCNC(=O)Cn1ncc2c([nH]c3ccccc32)c1=O)c1cccc(C)c1 | -8.64 | 
COc1ccc(CNc2ncncc2-c2ccccc2OC)c(OC)c1 | -28 | 
COc1cccc(CNc2nc(NCc3ccccc3OC)nc3ccsc23)c1 |  | 25.1 µM (active)
COc1ccc2c(c1)NC(=O)C2CC(=O)N1CCOc2c(cc(-c3cnc4ccccc4c3)cc2OC)C1 (stereo not drawn) | -23.5 | 
COc1cccc(COc2ccc(N(C)S(=O)(=O)c3ccccc3)cc2)c1 | -21.3 | 
COCCn1c(SCC(=O)c2cc(C)ccc2C)nc2cc(C(=O)NC3CCCC3)ccc2c1=O | -5.56 | 
COc1ccc(CNC(=O)/C(C#N)=C/c2cccc(OC)c2OC)cc1 |  | 22.4 µM (active)
COc1ccc(-c2nc3cnc(Oc4ccccc4)nc3n(Cc3cccs3)c2=O)cc1 | 5.33 | 
CC(CCC(=O)O)C1CCC2C3C(O)C[C@@H]4CC(O)CC[C@@]4(C)C3CC[C@@]12C (stereo partly drawn) |  | inactive
COc1ccc2[nH]cc(CCNc3ncnc4ccc(-c5ccccc5CN(C)C)cc34)c2c1 | -2.17 | 
Cc1sc2nc(-c3ccccc3F)oc(=O)c2c1C | 9.65 | 
CCOC(=O)C1CCCN(C(=O)c2cncc(Br)c2)C1 (stereo not drawn) | -6.75 | 
CC(=O)c1ccc(NC(=O)CSc2nnc(NC(=O)Nc3ccccc3)s2)cc1 | 27.2 | 
CC(=O)NC(c1ccccc1)c1nc(-c2ccccc2C)cs1 (stereo not drawn) | -1.87 | 
COc1cccc(NC(=S)C(C#N)=C2N(C)c3ccccc3N2C)c1 | 5.09 | 
O=C(c1ccco1)N(Cc1nc2ccccc2c(=O)[nH]1)C1CCCC1 | -1.37 | 
COc1ccc(CNc2ncncc2-c2ccccc2C)c(OC)c1 | -20.2 | 

Structure (SMILES) | activity change, negative = inhibition [%] | Potency
c1ccc(CN2CCN(Cc3ccc4c(c3)CN(Cc3c[nH]c5ccccc35)CCO4)CC2)nc1 | -12.3 | 
COc1cccc(CC(=O)Nc2nc(-c3ccc(OC)c(OC)c3)cs2)c1 |  | 35.5 µM (active)
Cc1cc2ccccc2n1CCNC(=O)c1ccc(F)cc1 | 23.9 | 
O=C(CSc1c2c(nc3ccc(Cl)cc13)CCCC2)NCc1ccco1 |  | 25.1 µM (active)
Cn1c(=O)c2c(nc(SCC(=O)Nc3ccc(F)cc3)n2Cc2ccccc2)n(C)c1=O | 0 | 
COCCNC(=O)c1cc(-c2cccc(Cl)c2)on1 | 33.4 | 
O=C(Nc1nc(-c2ccc3c(c2)OCO3)cs1)c1ccncc1 |  | 15.8 µM (active)
COCCN(C(=O)CCC(=O)Nc1ccccn1)C(C(=O)NCCC(C)C)c1ccc(OC)cc1 (stereo not drawn) | 1.75 | 
C=C1C(=O)C23C(O)C1CCC2[C@]12COC3(O)C(O)C1C(C)(C)CC[C@H]2O (stereo partly drawn) |  | 28.2 µM (active)
COc1cccc(CNc2nccn(-c3ccc(OC)c(OC)c3)c2=O)c1 | -12.6 | 
Cc1ccc(-n2c(=O)c3cccnc3n2CC(=O)NCc2ccc(F)cc2)cc1C | 2.88 | 
CC(C)CCNC(=O)c1ccc2c(Cl)c3c(nc2c1)CCC3 | -24.9 | 
Cc1cccc(C(=O)OC(C)C(=O)NC2CCCc3ccccc32)c1O (stereo not drawn) | 18.9 | 
COc1ccc(CC(=O)Nc2nc(-c3ccc(F)c(F)c3)cs2)cc1OC |  | 17.8 µM (active)
O=S(=O)(c1cccc(-c2nnc3n2CCCCC3)c1)N1CCOCC1 | 30.2 | 
O=c1c2ccccc2nc2n1C(CSCc1cccc(C(F)(F)F)c1)CS2 (stereo not drawn) |  | 5.62 µM (active)
CCOC(=O)c1c(S(=O)(=O)N2CCCC(C(=O)NCc3cccc(C)c3)C2)c(C)n(C)c1C (stereo not drawn) | -22.3 | 
Cc1ccc(C)c(N2CCN(C(=O)Cn3ncc4c(=O)oc5ccc(C)cc5c43)CC2)c1 | 0 | 
CC(C)c1ccc(NC(=O)c2cc(S(=O)(=O)N3CCc4ccccc4C3)ccc2F)cc1 | 1.11 | 
NS(=O)(=O)c1ccc(NC(=O)COc2ccc(S(=O)(=O)NC3CCCCC3)cc2)cc1 | 31.4 | 
COc1cccc(-c2nc(Nc3ccncc3)c3ccccc3n2)c1 | -29.5 | 

From PubChem BioAssay AID1159524 (National Center for Advancing Translational Sciences (NCATS), 2015)
